The results in this text go back to PubChem BioAssay AID588493 (Sanford-Burnham Center for Chemical Genomics, 2011).

Structures are written as SMILES. In all, about 360,000 compounds went through this assay and about 2,100 (0.58%) were called active. This is one part of a sample in which actives are shown more often than they occur. Unmarked numbers belong to inactive results.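 The calls were made as follows: active = inhibition at 20 µM, scaled to each plate's controls, above about 33% (limit read from the data); inactive = the rest.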

26S proteasome non-ATPase regulatory subunit 14 (Homo sapiens), sequence (O00487 whole entry, looked up): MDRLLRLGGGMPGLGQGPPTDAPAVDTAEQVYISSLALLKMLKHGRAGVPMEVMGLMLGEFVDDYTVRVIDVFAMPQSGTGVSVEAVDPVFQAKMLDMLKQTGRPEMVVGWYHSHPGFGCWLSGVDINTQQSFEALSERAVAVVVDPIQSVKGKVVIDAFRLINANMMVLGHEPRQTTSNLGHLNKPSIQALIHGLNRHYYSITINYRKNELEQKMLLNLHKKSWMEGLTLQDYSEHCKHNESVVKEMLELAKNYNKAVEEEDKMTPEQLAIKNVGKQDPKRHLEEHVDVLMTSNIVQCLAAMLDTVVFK

This experiment addresses 26S proteasome non-ATPase regulatory subunit 14 (Homo sapiens) (UniProt O00487). In words: Rpn11 (PSMD14) deubiquitinase inhibitors, primary screen, biochemical, fluorescence polarization, uHTS (AID 588493). Particulars: human 26S proteasome, Ub4-pepOG fluorescence polarization; at 20 µM; active compounds read high; 20S core pre-blocked with epoxomicin. In general terms: Fluorescence polarisation rises when a labelled molecule tumbles more slowly, as on binding a larger partner.
Consider `COc1cccc(CN2C(=O)CCC2(C)C(=O)NC2CCCCCC2)c1` (stereo not drawn), for which the inhibition (usually the drop in the measured response relative to a control, in per cent) was 3.5%.

Turning to `Cc1ccc(NC(=O)COc2ccc(/C=N\NC(=O)c3cccnc3)cc2)cc1C`, the inhibition was 91% (active).

On to `O=C(CN1CCc2cc3c(cc2C1)OCCCO3)Nc1ccccc1`, for which the inhibition is 1.3%.

In the case of `O=C(Cc1ccccc1)NNC(=O)C1CCN(c2ncccn2)CC1`, the inhibition was -1.3%.

With `Cc1nc2ccccc2nc(=O)c1NNc1ccc([N+](=O)[O-])cc1`, the inhibition is 43.9% (active).

As to `NC(=O)c1cc(S(=O)(=O)NCCCc2ccco2)cs1`, the inhibition is -4.1%.

For `O=C(CN1C(=O)CC(c2ccccc2)S(=O)(=O)c2ccccc21)NC1CCCC1` (stereo not drawn), the inhibition was -1.6%.

Consider `O=C(Nc1ccc(-c2nnc(-c3ccccc3)o2)cc1)C1CCCO1` (stereo not drawn), for which the inhibition was -0.7%.

For `COc1ccc(CC(=O)Nc2ccc(-c3nnc(-c4ccc(C)cc4)o3)cc2)cc1`, the inhibition was 32.7% (active).

As for `O=[N+]([O-])c1ccc(C(S(=O)(=O)Cc2ccccc2)S(=O)(=O)Cc2ccccc2)cc1`, the inhibition is -4%.

For the molecule `C=CCn1c(=S)[nH]c2scc(-c3ccco3)c2c1=O`, the inhibition is 48.1% (active).

Turning to `CCN(c1ccccc1)S(=O)(=O)c1cc2c(cc1C)n(C)c(=O)c(=O)n2C`, the inhibition was -1.8%.

Regarding `CCCS(=O)(=O)N1CCCC(C(=O)NCc2ccco2)C1` (stereo not drawn), the inhibition was 34.7% (active).

Consider `Nc1nnc(SCCN2C(=O)c3ccccc3S2(=O)=O)s1`, for which the inhibition was -2.1%.

As for `CCC(=O)N(CCc1ccccc1)Cc1cc2cc(C)ccc2[nH]c1=O`, the inhibition is -6.2%.

`O=C(CNC(=O)c1cccnc1)N/N=C/c1cc(Br)c(O)c(Br)c1`: the inhibition is -14.1%.

As to `Cc1ccc(Nc2nc(N)nc(CSc3nnc(C)s3)n2)cc1`, the inhibition was -0.4%.

`COC(=O)c1ccc(OCC(=O)NC(C)(C)C)cc1`: the inhibition is 62.8% (active).

Turning to `COC(=O)c1cccc(NS(C)(=O)=O)c1`, the inhibition was -3.1%.

Take `CCc1ccc(-c2cc(C(=O)NCc3ccco3)c3ccccc3n2)s1`: the inhibition is 40.1% (active).

Consider `O=C(c1ccc(OC2CCN(C(=O)c3cccnc3)CC2)cc1)N1CCCCCC1`, for which the inhibition was -0.5%.

As to `Cn1c2ccc(F)cc2c2nnc(NN)nc21`, the inhibition is 5.1%.

Consider `CCOc1ccc(-c2c(C)n([O-])c3c([n+]2=O)CCCC3)cc1`, for which the inhibition is 3%.

As to `CCNCc1cc2cc(C)ccc2[nH]c1=O`, the inhibition is 82.8% (active).

Take `CCN(C(=O)COc1ccc(C(=O)c2ccccc2)cc1)c1ccccc1`: the inhibition is -0.2%.

For the molecule `CCN1CCCC1CNC(=O)c1cc2c(=O)n(C)c3ccccc3c2n1C` (stereo not drawn), the inhibition was 66.2% (active).

Turning to `CN(C(=O)c1c(Cl)cnn1C)C12CC3CC(CC(C3)C1)C2`, the inhibition is 0.7%.

Take `CC(C)C1N=C2c3ccccc3N=C(SCC(=O)c3ccc(O)c(O)c3)N2C1=O` (stereo not drawn): the inhibition is -6.6%.

With `COc1ccc(C(=O)NCc2ccc(Cl)cc2)cc1S(=O)(=O)N1CCCC1`, the inhibition was -4.5%.

As for `O=C(Oc1ccccc1C(=S)N1CCCCC1)c1cc([N+](=O)[O-])cc([N+](=O)[O-])c1`, the inhibition is 1.8%.

Take `CCC[C@@H]1C[C@@]1(CCC)[C@@H](NC(=O)c1ccccc1)c1ccc(C(=O)OC)cc1`: the inhibition was -3.6%.

With `C=CCn1c(SCC(=O)NC(=O)Cc2ccccc2)nc2ccccc2c1=O`, the inhibition was 0.5%.

As for `CC(C)(C)C(=O)Nc1c(Br)c(C2CC2)nn1-c1ccccc1`, the inhibition was 9.6%.

As for `COc1ccc(CNc2c(CO)cnc3c2cnn3C)cc1`, the inhibition was -6.6%.

With `CCOc1cccc(/C=N/N2C(=O)CSC2=S)c1O`, the inhibition was 32.9%.

Take `Oc1ccc(/C=N/Nc2nc(-c3ccccc3F)nc3ccccc23)c(O)c1`: the inhibition is 43.1% (active).

As for `CN(C)c1ccc(-n2cccc2/C=N/n2cnnc2)cc1`, the inhibition is 1.5%.

Turning to `CCn1c(Cc2ccc(OC)cc2)nnc1SCC(=O)Nc1ccc(N2CCOCC2)cc1`, the inhibition was 5%.

With `CC(=O)c1sc(NC(=O)C2=NN(c3ccccc3)C(=O)CC2)nc1C`, the inhibition was 1.1%.

Take `Cc1cc(OCC(=O)N(C)c2c(N)n(Cc3ccccc3)c(=O)[nH]c2=O)c(C(C)C)cc1Cl`: the inhibition is -1.8%.

Consider `Cc1csc2nc(O)c(C(=O)NCCN3CCOCC3)c(=O)n12`, for which the inhibition is -3.8%.

On to `CCCCN(C=O)c1c(CC)nc2c(OCCC3CCCCC3)cccn12`, for which the inhibition is 3.8%.

Consider `COc1ccc(CCNC2=C(Cl)C(=O)N(Cc3ccccc3)C2=O)cc1OC`, for which the inhibition was -4.9%.

With `COc1ccc(CNC(=O)c2nnn(CC(=O)Nc3cc(C)cc(C)c3)c2N)cc1`, the inhibition is 58.1% (active).

Regarding `Cc1ccc(OCC(=O)NCCCNC(=O)c2cccnc2)cc1C`, the inhibition is 0.1%.

For the molecule `CCOC(=O)c1cc(C(C)C)sc1NC(=O)COC(=O)c1nccnc1N`, the inhibition was 16.7%.

As to `Cc1cc(C)cc(NC(=S)NCCCN2CCOCC2)c1`, the inhibition is 0.3%.

For the molecule `COCCCn1c(CCC(=O)O)ccc1-c1ccc(F)cc1`, the inhibition is 6.6%.

On to `Cc1ccc(NC(=O)CN2CCc3ccccc3C2)cc1`, for which the inhibition is 90.1% (active).

For `Cc1cc(OCC(=O)Nc2nccs2)c2c(C)c(C)c(=O)oc2c1`, the inhibition is 61.1% (active).

For the molecule `COc1cc(=O)[nH]c(=O)n1C(=O)Cc1ccccc1`, the inhibition is 2.2%.

Regarding `COc1cccc(CN(C)CC(=O)Nc2sc3c(c2C#N)CCC3)c1`, the inhibition was 18%.

Take `CC1C(=O)N(Cc2cn(Cc3ccco3)nn2)CCS(=O)(=O)N1Cc1ccc(-c2cccc(CO)c2)cc1` (stereo not drawn): the inhibition is 4.5%.

As for `CC(C)CC(NC(=O)C1CCCN1C(=O)[C@@H](C)NC(=O)OCc1ccccc1)C(=O)NCC(N)=O` (stereo partly drawn), the inhibition was -2.1%.

For `COc1cccc(CNC(=O)C2CCN(S(=O)(=O)c3cccc4cccnc34)CC2)c1`, the inhibition was 7.6%.

Regarding `CCCCN(C(=O)C1CCC1)c1c(N)n(Cc2ccccc2)c(=O)[nH]c1=O`, the inhibition is -10.9%.

Take `O=C(COC(=O)c1cc(=O)[nH]c2ccccc12)Nc1nc(-c2cccc(Br)c2)cs1`: the inhibition is 1.7%.

Turning to `Oc1c(CN2CCCC2)cc(COCc2ccccc2)c2cccnc12`, the inhibition is 49.9% (active).

Turning to `O=C(N/N=C/c1cccc(Br)c1)c1ccc(N2CCCC2=O)cc1`, the inhibition was 49.1% (active).

Turning to `C=CC1=C(C(=O)O)N2C(=O)[C@@H](NC(=O)/C(=N/OCC(=O)O)c3csc(N)n3)[C@H]2SC1`, the inhibition is 45.1% (active).

Regarding `CCCCc1nc(NCCN)c(C#N)c2c1CSC(C)(C)C2`, the inhibition was 0.8%.

Take `Cc1sc2nc(COC(=O)C(NC(=O)c3ccc(Cl)cc3Cl)C(C)C)[nH]c(=O)c2c1C` (stereo not drawn): the inhibition was 56.9% (active).

Regarding `CCC(=O)N(C)C(c1ccccc1Cl)c1nnnn1-c1c(C)cccc1C` (stereo not drawn), the inhibition was 2.8%.

As to `CCOc1cc(NC(=O)c2ccccc2C(=O)O)c(OCC)cc1NC(=O)c1ccccc1F`, the inhibition is 1.8%.

Take `Cc1cc(OCCOc2cccc3cccnc23)c(C)cc1Cl`: the inhibition is -1.8%.

Regarding `CCOC(=O)c1cc(NC(=O)SCC(=O)O)c(C)nc1C`, the inhibition is 1%.

With `CCOC(=O)C1(CC2CCCCO2)CCN(Cc2nc(-c3cccs3)oc2C)CC1` (stereo not drawn), the inhibition is 4%.

On to `CN1CCN(c2ccc(NC(=O)c3cc(Cl)c4c(c3)OCCO4)cc2)CC1`, for which the inhibition is -0.3%.

As for `Cc1ccc(S(=O)(=O)N[C@@H](Cc2ccccc2)C(=O)N2CCC(C(=O)N[C@H](C(=O)O)C(C)O)CC2)cc1` (stereo partly drawn), the inhibition was -7.8%.

Consider `Cc1cc(C)c2c(=O)[nH]c(SCC(=O)Nc3ccc(Br)cc3)nc2n1`, for which the inhibition is 2.1%.

With `S=C(NCCCc1ccccc1)Nc1ccc(Br)cc1`, the inhibition is 1%.

`CC(Sc1nc2c([nH]c3ccccc32)c(=O)n1C)c1ccccc1` (stereo not drawn): the inhibition is -0.4%.

Consider `COc1ccccc1OCCn1c(SCC(N)=O)nc2ccccc21`, for which the inhibition is -6.3%.

As to `COCCCNC(=O)c1ccc(CNS(=O)(=O)c2ccc(NC(C)=O)cc2)cc1`, the inhibition was -1.2%.

For the molecule `O=c1cc(CN2CCCCCCC2)c2c(ccc3ccccc32)o1`, the inhibition is 6.4%.

With `Cc1cc(/C=N/Nc2ccc([N+](=O)[O-])cn2)c(C)n1-c1cccc(C(=O)O)c1`, the inhibition is 49% (active).

Regarding `NC(=NC(=O)c1ccccc1)C1=C(O)CCC1=O`, the inhibition was -7.5%.

In the case of `COc1ccc(C2N=C(N)N=C(N)N2c2ccccc2)cc1OC` (stereo not drawn), the inhibition is 6%.

Turning to `O=C1NC(Nc2nc3ccccc3s2)(C(F)(F)F)C(=O)N1C1CCCCC1` (stereo not drawn), the inhibition was 3.6%.

As to `N#Cc1c(-c2ccc(Cl)cc2)c2c([nH]c1=S)CCCC2`, the inhibition is 10.1%.

For the molecule `CCOc1cc(/C=N/NC(=O)CN2CCCCC2)ccc1O`, the inhibition is -1.4%.

Regarding `Cc1cc(/C=N/NC(=O)CC2(C)OCCO2)c(C)n1-c1ccc(Cl)c(Cl)c1`, the inhibition is 4.1%.

As for `CS(=O)(=O)c1ccc2c(c1)SC1=NC(=O)/C(=C/c3ccco3)C(=N)N12`, the inhibition is 76.1% (active).

As for `O=C(c1cc(-c2ccc(Cl)s2)nc2ccccc12)N1CCOCC1`, the inhibition is -0.8%.

Regarding `CCOC(=O)c1cc(-c2sc(NC(=O)c3ccccc3)nc2C)n(Cc2ccccc2)n1`, the inhibition was 5.8%.

For the molecule `COC(=O)C1=C(C)NC(=O)/C1=C/c1ccc(CNS(=O)(=O)c2ccc(C)cc2)o1`, the inhibition was -0.8%.

In the case of `COC(=O)C1=C(C)NC2=C(C(=O)c3ccccc32)C1c1ccc(-c2ccc(C(=O)O)cc2)o1` (stereo not drawn), the inhibition was 67.4% (active).

Consider `CC1(C(=O)NS(=O)(=O)c2ccccc2)CCN1C(=O)C1CCCCC1` (stereo not drawn), for which the inhibition was -2.7%.

As to `Cc1ccc(OCCCC(=O)Nc2ccc(N3CCOCC3)cc2)cc1`, the inhibition was 1.7%.

As to `CC1(C)NC(=O)N(CCCCSc2ccc(Cl)cc2)C1=O`, the inhibition is 1.8%.

On to `NC(=O)Cc1ccc2sc(-c3ccccc3)nc2c1`, for which the inhibition was 4.7%.

For the molecule `CCCCN(CC)C(=O)c1ccccc1Oc1ccccc1`, the inhibition is -5%.

For `O=C(N1CCOCC1)N1CCOCC1`, the inhibition was -1.2%.
